# aSyn UTR act: Activators working through SNCA 5'UTR binding (MLPCN) | AID 1814 | alpha-synuclein 5'UTR reporter, activators screen | hit rate 7.1% among 300,000 | activity score, % (tested at 7.5 µM), hits read low; in the data active means activity score below about -60%
# Starred values were filed as active, the others as inactive. Not all results are given here.
SMILES,aSyn UTR act
CSc1nnc(NC(=O)c2ccc(C)c(S(=O)(=O)N3CCOCC3)c2)s1,-73.2*
Cc1cc2cc(C#N)c(SCC(=O)Nc3nonc3C)nc2cc1C,-91.8*
Cc1cccc(Nc2ncnc3ccccc23)c1,-97.9*
CCN(CC)CCOC(=O)c1c(C)oc2ccc(OC)cc12,-111.9*
COc1ccc(C(=O)/C=C/c2ccccc2F)c(OC(=O)c2ccc([N+](=O)[O-])cc2)c1,-228.0*
Cc1cc(C(=O)OCC(=O)NCc2ccco2)c(C)n1-c1ccc(F)cc1,80.4
CC(C)(C)S(=O)(=O)Cc1nc(-c2ccc(Cl)c(Cl)c2)cs1,-67.1*
O=C(CSCC(=O)N1CCCc2ccccc21)Nc1nc(-c2ccccc2)cs1,-100.5*
CCCNC(=O)C1CC(=O)N(c2ccc(OCc3ccc(Cl)cc3)cc2)C1 (stereo unspecified),-108.4*
Cc1ccc(C(=O)NC(=S)Nc2cccc3nsnc23)cc1,-100.5*
O=C(Nc1ccccc1C(F)(F)F)c1cc(-c2cccc(O)c2)on1,-141.5*
COc1cccc(-c2nn(-c3ccccc3)cc2CO)c1,-126.6*
CC(=O)c1sc(N/N=C\c2ccccc2O)nc1C,-188.0*
COc1ccc(/C(N)=N/OC(=O)CC2CCCCC2)cc1,-111.3*
COC(=O)Cc1c(OC)ccn(CCc2c[nH]c3ccccc23)c1=O,-149.3*
CCOc1ccc(NC(=O)c2cccnc2C(=O)O)cc1,-108.8*
CC(C)c1ccc(NC(=S)NCc2cccs2)cc1,-85.7*
O=C(Nc1ccccn1)c1ccc(COc2ccccc2Cl)o1,-70.9*
CC(=O)Nc1sc(N/N=C/c2ccc(N(C)C)cc2)nc1-c1ccc(C)cc1,-68.0*
COc1ccccc1-n1cnc(N)c1C(=O)c1ccccc1,-152.8*
COc1cccc(CNc2ccc(F)c(Cl)c2)c1O,-183.8*
COC(=O)c1ccc(CN2C(=O)NC3(CCCCC3)C2=O)cc1,-124.0*
O=C(CSc1ccccc1)Nc1ccc2sccc2c1,-77.9*
N/C(=N\OC(=O)N1CCOCC1)c1ccccc1,-64.1*
CCCCOC(=O)Nc1cccc(Cl)c1C,-104.1*
SMILES,aSyn UTR act
c1ccc(-c2csc(N3CCN(c4ccccn4)CC3)n2)cc1,-77.5*
Cc1cccnc1NC(=S)NC(=O)/C=C/c1ccco1,-88.7*
COc1ccc2[nH]c(=O)c(CN(Cc3cccs3)S(=O)(=O)c3cccc4nsnc34)cc2c1,75.9
COc1ccc(C(=O)Nc2ccc3nc(C)sc3c2)cc1OC,-101.0*
CCOc1cc(/C=C/C(=O)c2ccc(O)cc2)ccc1OCC(=O)N(C)C,-94.1*
c1ccc(CSc2ccc(-c3ccc4c(c3)OCO4)nn2)cc1,-150.4*
O=C(Nc1cccnc1)c1cc2c(s1)-c1ccccc1OC2,-126.4*
O=[N+]([O-])c1ccc(O)c(C2=NNC(c3ccccc3F)C2)c1 (stereo unspecified),-122.4*
O=C(/C=C/c1ccco1)Nc1nc(-c2ccccn2)cs1,-79.2*
CC(C)C[C@@H](CSc1ccccc1)N1CCN(CC(C)C)CCC1=O,-175.1*
CCn1c(SCC(=O)c2ccccc2)nnc1-c1cnccn1,-77.6*
Cc1c(/N=C(\[O-])Nc2ccc(Br)cc2)sn[n+]1C,89.3
CC(=O)Nc1ccc(NC(=O)c2cc(-c3cc(C)cc(C)c3O)n[nH]2)cc1,-108.2*
Brc1ccc(-c2noc(C3CCCCC3)n2)cc1,-143.0*
CCCCCc1nc2c(=O)[nH]c3ccccc3c2o1,-77.6*
COc1ccc(-c2c(C)nn(-c3ccccc3)c2N)cc1,-110.5*
COc1cc(OC)cc(-c2nnc(SCc3c(F)cccc3Cl)o2)c1,-101.3*
COc1ccc(NC(=O)Nc2ccc(Br)cn2)cc1,-146.1*
O=C(Nc1nc2c(F)cc(F)cc2s1)C1CCN(C(=O)c2ccc(F)cc2)CC1,-162.2*
Cn1c(-c2ccc(F)cc2)cnc1NCc1ccccc1F,-66.1*
c1ccc(-c2cnnc(N3CCOCC3)n2)cc1,-109.6*
Cc1ccccc1NC(=S)Nc1ccc2cn[nH]c2c1,-104.4*
CCOc1ncccc1C(=O)OCC(=O)c1cc(C)n(Cc2ccco2)c1C,-115.0*
CCOC(=O)c1cccc(OS(=O)(=O)Cc2ccccc2)c1,-63.2*
CCCS(=O)(=O)N1CCC(C(=O)NC2CCC(C)CC2)CC1 (stereo unspecified),-64.0*
SMILES,aSyn UTR act
Cc1occc1C(=O)Nc1ccc(Br)cc1F,-165.3*
O=[N+]([O-])c1ccccc1CSc1nc2ccccc2o1,-193.4*
O=[N+]([O-])c1ccc(N=Nc2c(Cl)cc(O)cc2Cl)cc1,58.4
CN1Cc2c(N3CCOCC3)nc3sc(C(=O)c4ccc(Br)cc4)c(N)c3c2CC1(C)C,104.7
S=C(N/N=C/c1ccc2c(c1)OCO2)NC1CC2CCC1C2 (stereo unspecified),-128.0*
O=C(NC(=S)Nc1ncccn1)c1ccccc1Cl,-181.2*
CN(C)c1ccc(-c2nnc(-c3cccs3)o2)cc1,81.9
COc1ccc(-c2nc3ccccn3c2C=O)cc1,-109.7*
COc1ccc2o/c(=N/NC(=O)c3cccs3)c(C(N)=O)cc2c1,-156.8*
O=C(/C=C/c1ccc(OCCCF)cc1)Nc1ccnc(-c2ccncc2)n1,-209.3*
CCn1c(C)cc(O)c(C(=O)Nc2cccc(Cl)c2)c1=O,-95.6*
CCCCS/C(N)=N/N=C/c1ccccc1O,-153.4*
CCc1nnc(NC(=O)c2cc(-c3ccccc3)nn2-c2ccccc2)s1,-164.6*
Cc1cc(C)n2c(Br)c(CSc3nc4ccccc4s3)nc2n1,-79.2*
O=C1C2C3C=CC(C3)C2C(=O)N1/N=C/c1cn(Cc2ccccc2)c2ccccc12 (stereo unspecified),66.5
CC(=O)Nc1nc2ccccc2n1Cc1ccccc1C,66.6
CN(C)c1ccc(NC(=O)c2ccc(Cn3cc([N+](=O)[O-])cn3)cc2)cc1,-72.9*
COc1ccccc1-c1noc(-c2ccco2)n1,-129.0*
O=C(Nc1ccccc1)Nc1cccc2nsnc12,-272.2*
COc1ccc2cc(C#N)c(SCC(=O)Nc3nonc3C)nc2c1,-79.4*
Cc1ccc(NC(=O)C2COc3ccccc3O2)c(C)c1 (stereo unspecified),-110.0*
O=C(NC1CCCCC1)N1CCc2ccccc21,-110.8*
COc1cccc(NC(=O)C(=O)NCCc2ccc(F)cc2)c1,-109.2*
COc1ccc(C(=O)/C=C/C(=O)N(CC(=O)NC2CCCCC2)Cc2cccs2)c(O)c1,70.6
CCCc1c(C(=O)N/N=C/c2ccc(OC)c(OCc3ccccc3)c2)nnn1-c1nonc1N,-95.0*
SMILES,aSyn UTR act
CCCOc1cccc(-c2nc3ccccc3c(=O)o2)c1,-95.4*
CC(=O)c1ccc(NC(=O)COc2ccccc2C(=O)Nc2ccccc2)cc1,-78.0*
Fc1ccccc1-c1csc(-c2cccnc2)n1,-104.7*
Clc1ccccc1/C=N/Nc1cc(N2CCOCC2)ncn1,-151.3*
CC(=O)Nc1cccc(NC(=O)C(=O)c2cn(CC(=O)N3CCCCC3)c3ccccc23)c1,-121.5*
Clc1ccc(CONc2ncnc3nonc23)c(Cl)c1,-124.1*
CCCn1nnc(NC(=S)NC(=O)c2cccs2)n1,-101.9*
N/C(=N\OC(=O)c1ccc(Cl)cc1[N+](=O)[O-])c1cccnc1,-103.6*
CCc1nnc(NC(=O)c2ccc(-c3ccccc3Cl)o2)s1,-160.5*
c1ccc2[nH]c(CSc3nc4ccccc4s3)nc2c1,-111.6*
CC1CCc2nc(NCCO)nc(C(F)(F)F)c2C1 (stereo unspecified),53.7
O=C(Nc1ccc2c(c1)CCC2)c1ccc(Cl)nc1,-156.4*
O=C(c1ccco1)N1CCN(Cc2ccccc2Br)CC1,-78.0*
CCOC(=O)c1c(C)c(C(=O)O)n(C)c1C,32.2
CCn1c(-c2ccc(N(C)C)cc2)nc2ccccc21,-97.5*

# Assay outcomes: PubChem BioAssay, Broad Institute
